This passage reports binding signal results from publication PMC12136788.

Sequences and labels used below:
B1: chr10:110135209:110135310:+|3pUTR|ENSG00000148700|msi1|total|mutant (ssRNA)
RNA: GGGAGUUCUACAGUCCGACGAUCCUCUCUAUUGGAAGAUUUUUUUAAUGUUCUACAUCAUUUAUGUUGUAUUACAAUGUAUGCCGAAACCGUAACCUGUGAACUAUGCUUUUCCAUAACUUUUUAAAAAUAUAUAUAUCUAAACAACAGAGGAUUGAGCAUCA
B2: chr18:3457781:3457936:+|CDS|ENSG00000177426|unk|total|mutant (ssRNA)
RNA: GGGAGUUCUACAGUCCGACGAUCCAACACUCCUCCCCCUACUCCACCGGACCUCAACCAGGACUUCAGUGGAUUUCAGCUUCCCGUGGAUGUUGCACUCAAACGGGCUGCAGAGAUGGAGCUUCAGGCAAAACUUACAGCUUACAACAGAGGAUUGAGCAUCA
B3: chr8:88032264:88032379:-|3pUTR|ENSG00000156103|unk|FALSE|bound_elsewhere (ssRNA)
RNA: GGGAGUUCUACAGUCCGACGAUCACUCCUUAUAAUGUUGCGUCAUUAAAGGUCAAGGGGUCAUGCUAUUAAUCUCAUUGCUAUAGACCAUUAACAUGACUGAACUUUUCCACAAAGUACUUAUGUUUACAAUGCUAUAACCCUCAACAGAGGAUUGAGCAUCA
B4: ENSG00000150457:stop:overlap|stop_codon|ENSG00000150457|stop_codon|NA|stop_codon (ssRNA)
RNA: GGGAGUUCUACAGUCCGACGAUCCAGAUUUAGAAAGCUCUGAUCUGGUGGAUCAGACUGAAGGCUGCCAGCCUGUGUACGUGUAGAUGGGGGCCAGGCACCCCCACCACUCGCUGCCUCCCAGGUCAGGGUCCCGGAGCCGGUCAACAGAGGAUUGAGCAUCA
B5: chr11:118657315:118658441:-|three_prime_utr|ENSG00000118094|control|control|control (ssRNA)
RNA: GGGAGUUCUACAGUCCGACGAUCCCUCCCAGCCUGUCCUCAGAGCGAAGUGGAGGGCAGGGUCACGACCUGGAGGUCAUGGGUAGGGGCCUAGCUCCCUCCUGGAACCUUGAAUAGGGUGGAAAUCCUGCUCUGGAGGGAAGACAACAGAGGAUUGAGCAUCA
B6: chr1:156742365:156742464:-|3pUTR|ENSG00000143321|msi1_unk|total|mutant (ssRNA)
RNA: GGGAGUUCUACAGUCCGACGAUCAUUUCUGAGGUGCACUGGGAGGCUCCCCUUCUAUUUGGGGCUUGAUGACUUUCUUUUUGCCGCUGGGGCUUUGAUGUUCCUUCCAGUGUCAUUUCUCAUCCACAUACCCUGACCUGGCCCCAACAGAGGAUUGAGCAUCA
B7: ENSG00000067715:stop:overlap|stop_codon|ENSG00000067715|stop_codon|NA|stop_codon (ssRNA)
RNA: GGGAGUUCUACAGUCCGACGAUCAGGAGAAGUUUAUGAAUGAGUUGCAUAAAAUUCCAUUUCAAAGGAAAGAGAGUACCAAUUAGACAAGGGAAGAAGAUGAGAGACUGCCUGAACAGCAUCACUUUUGUAAACUGAGAGUUCCAACAGAGGAUUGAGCAUCA
B8: chr19:34227675:34227687:+|3pUTR|ENSG00000257103|msi1_unk|total|mutant (ssRNA)
RNA: GGGAGUUCUACAGUCCGACGAUCUUAAAACAUGAGCAUUAAAUAUAUUUGGAACCGCAGAAGGUUAAGUAAUUUCUUAUGUACCGUUAAACUAAAGCAGUACUUCAGUGGGACUUAACAAGUAUUUUUUCAUCACUGAAAGGUCAACAGAGGAUUGAGCAUCA
B9: chr11:85958428:85958534:-|3pUTR|ENSG00000073921|unk|FALSE|unique (ssRNA)
RNA: GGGAGUUCUACAGUCCGACGAUCAGAAACAAUAACUGAAAUUAACUUUUCUUUUUUUAAAAAAAAUUAUAUUCAGUUUGCAGUAGACAUUCCUUAAGUAUUUGUAUUUAUUUAUGAUUAUCAAUUUUACAUAACAUUAAUAUUCAACAGAGGAUUGAGCAUCA
B10: chr8:30843048:30843149:-|CDS|ENSG00000133863|unk|total|mutant (ssRNA)
RNA: GGGAGUUCUACAGUCCGACGAUCGGAUACUAUAAUUGCUUCCAGAAAGUCAGAUCAUCCAAUAAACGAAGCAACAAUCCGCACCGAAAAUUCUAAAUUUAACAGUAAUUUGCUUGCACACCCAGAUAUUUGUUGUAUCCGUGACAACAGAGGAUUGAGCAUCA
B11: chr3:44647099:44647200:+|3pUTR|ENSG00000186448|msi1|FALSE|unique (ssRNA)
RNA: GGGAGUUCUACAGUCCGACGAUCAUUUGUAUGUAAACUACAUAAAGAACUUUCCAAAUUUAACAGUAAUAAGUAAAUACAAUUAGAAAAUAAGCAAAAGACAGACAUUUCACUGAAGUAUAGAUAGCAAAUAAGCAAAUGAAACAACAGAGGAUUGAGCAUCA
B12: chr12:125025615:125025697:+|3pUTR|ENSG00000184992|msi1_unk|FALSE|overlapping (ssRNA)
RNA: GGGAGUUCUACAGUCCGACGAUCGGACACAUUCCCAGAAGAGCGGAAAGAUCAUUGACGUGGAACUACACACGAAGUGUAAUUAGUGGGGGAAAAAAUAUUUUUUAAACAAAGGAUAUAACCAUAUUUAGUUGUACAGUAAGACAACAGAGGAUUGAGCAUCA
B13: chrX:41141081:41141111:+|CDS|ENSG00000124486|msi1_unk|total|mutant (ssRNA)
RNA: GGGAGUUCUACAGUCCGACGAUCCACUCUUCAUACAGUGAAAAAGUACUUUCUUCCAAUAACCGAAAUGGUUCCACAGUUUUCCGAAAACUUAACUGAUGAAGAACUGAAAAAAGAAGCAAAGAAUGAAGCCAAAAAUGAUGCCAACAGAGGAUUGAGCAUCA
B14: chr8:30843048:30843149:-|CDS|ENSG00000133863|unk|FALSE|unique (ssRNA)
RNA: B10 RNA with C78U, C79A, C83U, C84A, C138U, C139A
B15: chr3:44647099:44647200:+|3pUTR|ENSG00000186448|msi1|total|mutant (ssRNA)
RNA: B11 RNA with U83C, A84C, U120C, A121C, U124C, A125C
B16: chr11:214995:215097:+|3pUTR|ENSG00000177963|unk|total|mutant (ssRNA)
RNA: GGGAGUUCUACAGUCCGACGAUCCCUCCUUCCUACUGGUUCCGACUACACUUACAACAAGGAAAAUGCCCCUCGUGUGACCACCGAUUGAGAUUUAUACCACAUACCACACACCGCCACAGAAACAUCAUCUUGAAAUAAAGACAACAGAGGAUUGAGCAUCA
B17: chr5:157162449:157163658:-|CDS|ENSG00000170613|control|control|control (ssRNA)
RNA: GGGAGUUCUACAGUCCGACGAUCGGUCACAUCACAUGACAGAGAGGUAGAUAUCGUGGCUAAGAUGGUGGAGAAGCAAAACAUAGAGGCCAAAGUGGAGAAAGCCCAGGGUGGCCAGGAGCUGGAGAUGAUCAGUGGCACUAUCAACAGAGGAUUGAGCAUCA
B18: chr1:234405902:234406099:-|CDS|ENSG00000059588|control|control|control (ssRNA)
RNA: GGGAGUUCUACAGUCCGACGAUCCCUUAUAGUUGUGCUGCAGUGGUGUUUCAAUCACAAUUUUAGUGUUCGACUGUAUGCUUUAGUUGCUCUUAAGAAACUCUGGACUGUGUGUAAAGUGUUAAGUGUUGAAGAAUUUGAUGCCAACAGAGGAUUGAGCAUCA
B19: chr6:136278143:136278257:-|CDS|ENSG00000029363|unk|total|mutant (ssRNA)
RNA: GGGAGUUCUACAGUCCGACGAUCACAUCCGGUGAUAUUUGGCCUGGCCUUUCAGCUUAUGAUAACCGUCCCCGAUCACCCCACCGUCCUUCACCUAUUGCUACACCACCCCGUCAGAGUUCAUCUUGCUCUGAUGCUCCCAUGCAACAGAGGAUUGAGCAUCA
B20: chr1:15430058:15430159:+|3pUTR|ENSG00000142634|msi1|FALSE|unique (ssRNA)
RNA: GGGAGUUCUACAGUCCGACGAUCCCUGGAAGCUACGCGGACUUGCAGAGGUUUUAUUUUUUGGCCUUAGAAUCUGCAGAAAUUAGGAGGCACCGAGCCCAGCGCAGCAGCCUCGGACCCGGAUUGCGUUUGCCUUAGCGGAUACAACAGAGGAUUGAGCAUCA
B21: ENSG00000070961:be:win_4001|3pUTR|ENSG00000070961|bound_else_gene|NA|bound_elsewhere_windowed (ssRNA)
RNA: GGGAGUUCUACAGUCCGACGAUCAGUAAAACUGGGCAAGACAAAGAGCCCUGGAUCGUUGAAUUGAUAGUUUAAUUUCUGCUGUUGGCUGUUAAUAAUUUGGAUUAUUUAUGUUUAUAAAUGAUACAGAUCUGUUUACAAGGUCAACAGAGGAUUGAGCAUCA
B22: ENSG00000005810:stop:overlap|stop_codon|ENSG00000005810|stop_codon|NA|stop_codon (ssRNA)
RNA: GGGAGUUCUACAGUCCGACGAUCCACCCACUGGGGAAGAGUUUGCUCUGGGAUGUGGAGUGUGCAGAAAUGCCCACACUUUUUAGAACACGCAGAUCCUUUGUCUACAGAGAGAAAAAUUGCCUUCAUCCCCCAAGAGGAUGCCAACAGAGGAUUGAGCAUCA

Positions count from the first letter of the chain named. Over roughly 5,800 sequences, “enrichment r” has its median near 0.54; the highest 2% begin near 16. The sample holds the highest values, similar sequences and a random draw of the others, so the mix is not that of the screen.

The assay deals with MSI1 full-length (mouse, UniProt Q61474 1-362). As to the kind of experiment: nsRBNS (natural sequence RNA bind-n-seq); RBNS binding buffer (assumed for nsRBNS): 25 mM Tris pH 7.5, 150 mM KCl, 3 mM MgCl2, 0.01% Triton X-100, 500 ug/ml BSA, 20 U/ml SUPERase-In, 4 C; UNK is unkempt and MSI1 is Musashi-1; names of the RNAs are library labels; protein concentration not given here; high values mean tight binding.
MSI1 full-length, sequence (Q61474 whole entry): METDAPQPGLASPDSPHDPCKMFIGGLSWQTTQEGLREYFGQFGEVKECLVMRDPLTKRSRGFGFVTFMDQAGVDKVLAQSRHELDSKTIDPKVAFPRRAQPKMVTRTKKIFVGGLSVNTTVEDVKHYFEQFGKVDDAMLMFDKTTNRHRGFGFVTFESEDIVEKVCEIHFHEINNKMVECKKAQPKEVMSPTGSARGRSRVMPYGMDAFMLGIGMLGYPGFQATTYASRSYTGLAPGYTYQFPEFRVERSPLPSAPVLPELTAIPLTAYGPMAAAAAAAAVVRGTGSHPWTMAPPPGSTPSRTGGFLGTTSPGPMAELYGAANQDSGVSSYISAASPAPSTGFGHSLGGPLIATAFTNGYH
Molecule B1 displayed a binding signal of 7.3 enrichment R.

In the case of B2, the binding signal amounted to 0.52 enrichment R.

B3 returned a binding signal of 0.72 enrichment R.

On to B4, for which the binding signal amounted to 0.418 enrichment R.

B5 displayed a binding signal of 0.327 enrichment R.

B6 registered a binding signal of 0.353 enrichment R.

As to B7, the binding signal stood at 0.457 enrichment R.

B8 returned a binding signal of 1.31 enrichment R.

In the case of B9, the binding signal worked out at 4.67 enrichment R.

B10 registered a binding signal of 1.28 enrichment R.

Take B11: the binding signal worked out at 129 enrichment R.

B12 displayed a binding signal of 3.62 enrichment R.

B13 came in with a binding signal of 0.267 enrichment R.

As to B14, the binding signal is 29.7 enrichment R.

The molecule B15 displayed a binding signal of 19.7 enrichment R.

Consider B16, for which the binding signal turned out to be 0.839 enrichment R.

Turning to B17, the binding signal is 0.709 enrichment R.

For B18, the binding signal was found to be 0.964 enrichment R.

B19 yielded a binding signal of 0.739 enrichment R.

The molecule B20 yielded a binding signal of 0.989 enrichment R.

Turning to B21, the binding signal was 0.47 enrichment R.

As to B22, the binding signal stood at 0.439 enrichment R.
